For 60 compounds, max activity results are on record in PubChem BioAssay AID651717 (Broad Institute, 2012).

Screen size: about 1,200 compounds; about 950 (79%) were called active.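 Rule for the calls: active = signal rises and fitted curve reaches 40% activity at or below the top valid tested dose, in every replicate test; inconclusive = replicate tests give mixed calls; inactive = the rest, including activity in the opposite direction.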 The set was probably picked from earlier hits. A selection follows. Results with a measured potency or affinity are listed apart.

The test can be described thus: Bmi1-luciferase reporter activators in mESC, dose response, esBAF inhibitor project, mouse embryonic stem cells, cherry-pick (AID 651717).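 Note: luciferase knocked into Bmi1 locus with EF-1a renilla as cell number control; rising ratio signals esBAF inhibition which derepresses Bmi1.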 The conditions noted are these: firefly/renilla ratio, 24 h, stronger effect = higher value; at 35 µM unless noted. (Reporter assays use an easily measured gene product as a stand-in for the process of interest.)
`C[C@@H]1CN([C@@H](C)CO)C(=O)c2c(c3ccccc3n2C)-c2ccccc2CO[C@H]1CN(C)C(=O)Nc1ccc2c(c1)OCO2`: the max activity is -5.95% [at 1.1 µM] (inactive).

With `C[C@@H]1CN([C@H](C)CO)C(=O)Cc2cc(NC(=O)C3CCCCC3)ccc2O[C@H]1CN(C)C(=O)Nc1ccc2c(c1)OCO2`, the max activity is 7.16% [at 1.1 µM] (inactive).

Consider `C[C@H]1CN([C@@H](C)CO)C(=O)Cc2cc(NC(=O)C3CCCCC3)ccc2O[C@@H]1CN(C)C(=O)Nc1ccc2c(c1)OCO2`, for which the max activity was -4.16% [at 2.1 µM] (inactive). Regarding `C[C@H]1CN([C@@H](C)CO)C(=O)c2cccc(NS(=O)(=O)c3ccccc3)c2O[C@@H]1CN(C)C(=O)Nc1ccc2c(c1)OCO2`, the max activity was -33.5% [at 30 µM] (inactive). For `COc1ccc2nc(N(CCN(C)C)C(=O)c3ccc4ncsc4c3)sc2c1`, the max activity was 43.3% [at 8 µM] (inactive). Then `C[C@H]1CN([C@@H](C)CO)C(=O)c2cccc(NS(=O)(=O)c3ccccc3)c2O[C@H]1CN(C)C(=O)Nc1ccc2c(c1)OCO2`, with -6.71% (inactive); and `COc1ccc(N(CC(=O)Nc2ccccc2C(N)=O)S(=O)(=O)c2ccc(C)c([N+](=O)[O-])c2)cc1`, with 17% [at 16 µM] (inactive); and `COc1ccc(NC(=O)N(C)C[C@H]2OCCCC[C@@H](C)Oc3ccc(NC(=O)Nc4ccc5c(c4)OCO5)cc3C(=O)N([C@H](C)CO)C[C@@H]2C)cc1`, with 12.1% [at 8 µM] (inactive).

As to `CCOc1ccc2nc(Cl)c(C3CC(c4ccco4)=NN3S(=O)(=O)c3ccccc3)cc2c1` (stereo not given), the max activity was 9.03% [at 1 µM] (inactive). With `COC(=O)[C@H]1C[C@@]2(O)CN(S(=O)(=O)c3ccc(C)cc3)C[C@@]2(OC(=O)NCC2CCCCC2)C[C@H]1C(=O)OC`, the max activity was 29.2% (inactive). As for `CC1CCN(c2nc3ccc(C(=O)NCCCN4CCCCC4C)cc3s2)CC1` (stereo not given), the figure is -33.5% [at 16 µM] (inactive); as for `C[C@@H]1CN([C@H](C)CO)C(=O)c2cc(NC(=O)Nc3ccc4c(c3)OCO4)ccc2O[C@@H](C)CCCCO[C@H]1CN(C)S(=O)(=O)c1cn(C)cn1`, 5.01% [at 1 µM] (inactive). Then `CSc1cccc(NC(=O)c2[nH]c(C)c(C(C)=O)c2C)c1`, with 14.1% [at 8 µM] (inactive). `CC1=C(C(=O)OCc2ccccc2)C(c2ccc(Br)cc2)NC(=O)N1CCCCCC(=O)O` (stereo not given): the max activity is 11.1% [at 16 µM] (inactive). Then `C[C@@H]1CCCCO[C@H](CN(C)C(=O)Nc2cccc3ccccc23)[C@H](C)CN([C@@H](C)CO)C(=O)c2cc(NC(=O)CCC(F)(F)F)ccc2O1`, with 26.7% [at 1 µM] (inactive). As for `COc1ccc(-c2cc(C(=O)Nc3cc(OC)cc(C(=O)Nc4cccc(C(F)(F)F)c4)c3)[nH]n2)cc1`, the figure is 9.94% [at 4.2 µM] (inactive); as for `CCOC(=O)COc1c(OC)cc(Cl)cc1C1Nc2ccccc2C(=O)N1c1cccc(C)c1` (stereo not given), 28.5% (inactive). With `O=C(Nc1ccc(Cc2ccc(NC(=O)Nc3cccnc3)cc2)cc1)Nc1cccnc1`, the max activity was 25.6% [at 16 µM] (inactive). As for `Cc1ccc(NCC(=O)N/N=C\C(Br)=C\c2ccccc2)cc1`, the figure is 8.26% [at 16 µM] (inactive); as for `CC=Cc1ccc2n(c1=O)C[C@H]1[C@H](CO)[C@@H](C(=O)Nc3ccc(-c4ccccc4)cc3)N(CC)[C@@H]21` (mixture of isomers), 5.58% [at 0.26 µM] (inactive); as for `CC=Cc1ccc2n(c1=O)C[C@@H]1[C@@H](CO)[C@H](C(=O)Nc3ccc(-c4ccccc4)cc3)N(C)[C@H]21` (mixture of isomers), -24.6% (inactive).

For `CC(=O)c1ccc(N(C(=O)Cc2c[nH]c3ccccc23)C(C(=O)NC2CCCCC2)c2cccs2)cc1` (stereo not given), the max activity was -9.23% (inactive). Then `Cc1ccc2c(c1)Sc1ccccc1CC2=O`, with 16.2% (inactive); and `Cn1c(SCc2nc3ccccc3s2)nnc1-c1ccc2c(c1)OCO2`, with 27.7% (inactive). As for `O=C1Nc2ccccc2N=C(c2ccc3c(c2)OCO3)C1N(CCc1ccccc1)C(=O)CSc1ncccn1` (stereo not given), the figure is -16.9% (inactive). Then `C[C@@H]1CN([C@@H](C)CO)C(=O)c2cc(NC(=O)Nc3ccc4c(c3)OCO4)ccc2O[C@@H](C)CCCCO[C@H]1CN(C)Cc1ccncc1`, with -10.2% [at 0.5 µM] (inactive).

In the case of `Cc1ccc2nc(NC(=O)CCNS(=O)(=O)c3cccs3)sc2c1`, the max activity was 37.2% (inactive). Turning to `CNC[C@@H]1OCCCC[C@H](C)Oc2ccc(NS(=O)(=O)c3ccc(C)cc3)cc2C(=O)N([C@H](C)CO)C[C@H]1C`, the max activity was -8.01% [at 1.1 µM] (inactive).

On to `O=C1NC(Cc2ccc(O)cc2)c2nc3ccc(Br)cc3c(=O)n2-c2cc3ccccc3cc21` (stereo not given), for which the max activity is 6.63% [at 8 µM] (inactive). Then `C[C@@H]1CCCCO[C@@H](CN(C)Cc2ccncc2)[C@H](C)CN([C@@H](C)CO)C(=O)c2cc(NC(=O)Nc3ccc4c(c3)OCO4)ccc2O1`, with -10.3% [at 0.5 µM] (inactive); and `Cc1ccc(NC(=O)c2ccccc2F)c(NC(=O)c2ccccc2F)c1`, with 39.1% [at 16 µM] (inactive). As for `C[C@@H]1CN([C@H](C)CO)C(=O)c2cccc(NC(=O)Nc3ccc4c(c3)OCO4)c2O[C@H]1CN(C)S(=O)(=O)c1cccs1`, the figure is 36.7% [at 1 µM] (inactive). As for `CN(CC(=O)Nc1ccc(Cl)c(S(=O)(=O)N(C)C)c1)Cc1ccccc1`, the figure is 16.8% [at 1 µM] (inactive); as for `CN1C(=O)c2cc(NC(=O)c3ccc(C#N)cc3)ccc2OC[C@H]2O[C@@H](CC(=O)NC3Cc4ccccc4C3)CC[C@@H]21`, -7.14% (inactive); as for `Cc1c(CC(C)C)nc(N)c(C#N)c1-c1ccccc1`, 8.97% [at 16 µM] (inactive). As to `CCc1ccc(C(=O)CN2C(=O)NC3(CCCCCC3)C2=O)cc1`, the max activity is 32.8% (inactive). Consider `CC1CC(C)(C)CC2(C1)NC(=O)N(CC(=O)OCC(=O)Nc1cc(S(=O)(=O)N3CCCCC3)ccc1Cl)C2=O` (stereo not given), for which the max activity was 16.1% [at 0.5 µM] (inactive).

With `COc1ccc(C(=O)N2CCN(c3ccc(C(C)=O)cc3)CC2)cc1S(=O)(=O)N1CCCC1`, the max activity is 26.7% [at 2.1 µM] (inactive).

Take `COc1ccc(CCNC(=O)CSc2nc3ccsc3c(=O)n2Cc2ccccn2)cc1OC`: the max activity is 23.9% (inactive). Turning to `Cc1ccc(S(=O)(=O)Nc2cccc3c2O[C@@H](CN(C)C(=O)Nc2ccc4c(c2)OCO4)[C@@H](C)CN([C@@H](C)CO)C3=O)cc1`, the max activity is -17.3% (inactive).

As to `CC(=O)N(C)c1ccc(NCc2cc(=O)oc3cc(C)c(O)cc23)cc1`, the max activity is 19.2% (inactive). As for `COc1ccc2cc(C(=O)c3ccccc3)c(=O)oc2c1`, the figure is 32.6% [at 4.2 µM] (inactive); as for `C[C@@H]1CN([C@@H](C)CO)C(=O)c2cc(NC(=O)Nc3ccc4c(c3)OCO4)ccc2O[C@@H](C)CCCCO[C@@H]1CN(C)S(=O)(=O)c1cn(C)cn1`, -11% [at 0.5 µM] (inactive). Then `CC1CCN(c2ccc3c(c2)S(=O)(=O)c2cccc(C(=O)NCc4ccc(F)cc4)c2C3=O)CC1`, with 27.9% (inactive); and `Cc1ccc(S(=O)(=O)Nc2cccc3c2O[C@H](CN(C)C(=O)Nc2ccc4c(c2)OCO4)[C@H](C)CN([C@H](C)CO)C3=O)cc1`, with -21.3% (inactive); and `CCC(SC1=Nc2ccccc2C2=NC(CC(C)C)C(=O)N12)C(=O)Nc1ccc2c(c1)OCO2` (stereo not given), with -19.3% (inactive). As for `Cc1ccc(S(=O)(=O)N(C)C[C@H]2OCCCC[C@H](C)Oc3ccc(NC(=O)Nc4ccc5c(c4)OCO5)cc3C(=O)N([C@H](C)CO)C[C@H]2C)cc1`, the figure is 10.8% [at 16 µM] (inactive). For the compound `C[C@H](CO)N1C[C@H](C)[C@@H](CN(C)C(=O)Nc2ccc3c(c2)OCO3)OCCCC[C@H](C)Oc2ccc(NC(=O)c3ccncc3)cc2C1=O`, the max activity is -9% [at 0.26 µM] (inactive). With `CN(C)c1ccc(C(=O)Nc2cccc(S(=O)(=O)N3CCCC3)c2)cc1`, the max activity is 25% [at 16 µM] (inactive). As for `C[C@H]1CN([C@@H](C)CO)C(=O)Cc2cc(NC(=O)Nc3ccc4c(c3)OCO4)ccc2O[C@H]1CN(C)Cc1ccccc1`, the figure is 12.3% [at 8 µM] (inactive). Turning to `C[C@H]1CN([C@@H](C)CO)C(=O)Cc2cc(NC(=O)Nc3ccc4c(c3)OCO4)ccc2O[C@@H]1CN(C)Cc1ccccc1`, the max activity is -4.95% [at 2.1 µM] (inactive). Then `CCn1c(=N)n(CC(=O)c2ccc(Br)s2)c2ccccc21`, with 15.9% (inactive); and `CN(C)c1ccc(-c2nnn(Cc3ccccc3Br)n2)cc1`, with -12.5% (inactive). Then `CCOC(=O)c1cc(-c2sc(NC(=O)c3ccccc3)nc2C)n(-c2ccc(Br)cc2)n1`, with 24% (inactive).

In the case of `O=C(c1ccc2ccccc2c1O)N1CCCCC1`, the max activity is -23.4% (inactive).

For the compound `C[C@@H]1CN([C@@H](C)CO)C(=O)c2cc(NS(=O)(=O)c3ccc(F)cc3)ccc2O[C@H]1CN(C)C(=O)Nc1ccc2c(c1)OCO2`, the max activity is -5.95% [at 0.5 µM] (inactive). `Cc1ccc(S(=O)(=O)NCc2ccccc2)cc1C(=O)NC1CCC(C)CC1` (stereo not given): the max activity is 29.1% [at 4.2 µM] (inactive). Turning to `CN(C)Cc1c(C(=O)N/N=C/c2ccccc2OCc2c(F)cccc2Cl)nnn1-c1nonc1N`, the max activity was 19.7% [at 4.2 µM] (inactive). Then `C[C@H](CO)N1C[C@H](C)[C@@H](CN(C)S(=O)(=O)c2cn(C)cn2)OCCCC[C@H](C)Oc2ccc(NC(=O)Nc3ccc4c(c3)OCO4)cc2C1=O`, with 18.2% (inactive). Take `C[C@H]1CCCCO[C@@H](CN(C)C(=O)Nc2ccccc2)[C@@H](C)CN([C@@H](C)CO)C(=O)c2cc(NC(=O)Nc3ccc4c(c3)OCO4)ccc2O1`: the max activity was 11.1% [at 4.2 µM] (inactive).
